The entries come from a sample that favours hits as a whole.
ROC1-CUL1 inh = blocks human RBX1-Cullin-1 di-ubiquitin formation | in vitro K48 di-Ub FRET, acceptor:donor ratio, 45 min | hit rate 0.6% among 140,000 | P62877+Q13616 | AID 1347404 | inhibition, % at 10 µM; in the data active = inhibition above about 25%
Target sequence (P62877 whole entry, looked up): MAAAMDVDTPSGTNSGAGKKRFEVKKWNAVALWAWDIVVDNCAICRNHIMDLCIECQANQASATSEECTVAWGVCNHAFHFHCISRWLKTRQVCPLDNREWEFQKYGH
Target sequence (Q13616 whole entry, looked up): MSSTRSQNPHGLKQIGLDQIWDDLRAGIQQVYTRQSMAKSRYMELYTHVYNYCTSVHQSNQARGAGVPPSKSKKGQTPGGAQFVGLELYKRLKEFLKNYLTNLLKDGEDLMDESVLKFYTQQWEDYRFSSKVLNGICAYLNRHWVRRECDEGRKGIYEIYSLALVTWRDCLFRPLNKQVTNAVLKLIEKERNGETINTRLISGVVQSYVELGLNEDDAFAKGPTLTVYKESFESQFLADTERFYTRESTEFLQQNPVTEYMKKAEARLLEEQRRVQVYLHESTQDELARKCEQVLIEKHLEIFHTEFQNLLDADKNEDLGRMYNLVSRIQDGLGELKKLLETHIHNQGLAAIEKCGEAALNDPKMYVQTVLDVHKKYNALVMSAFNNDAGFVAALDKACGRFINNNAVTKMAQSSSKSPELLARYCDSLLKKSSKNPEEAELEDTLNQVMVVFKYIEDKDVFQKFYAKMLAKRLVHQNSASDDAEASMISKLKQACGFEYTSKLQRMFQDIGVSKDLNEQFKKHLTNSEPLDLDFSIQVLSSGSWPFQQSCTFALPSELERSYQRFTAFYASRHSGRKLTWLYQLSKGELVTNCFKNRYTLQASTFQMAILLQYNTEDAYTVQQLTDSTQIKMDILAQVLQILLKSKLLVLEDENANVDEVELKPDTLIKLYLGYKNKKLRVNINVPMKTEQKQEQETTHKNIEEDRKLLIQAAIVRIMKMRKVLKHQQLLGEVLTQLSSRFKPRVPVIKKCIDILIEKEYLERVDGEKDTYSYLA
A number is an active result; – = inactive.

SMILES | ROC1-CUL1 inh
O=C1C=CC(=O)C(C(C=NCc2ccccc2)[N+](=O)[O-])=C1 (stereo not given) | 97
Cc1ccc(N2C(=O)NC(=O)/C(=C\c3cc(Br)c(Sc4ccc(Cl)cc4)o3)C2=O)cc1 | 99.6
Cc1nn(Cc2cccc(C(=O)O)c2)c(C)c1Cl | –
O=C(Nc1ccc(S(=O)(=O)Nc2ccc(Cl)cc2)cc1)c1ccc(COc2cc(Cl)ccc2Cl)o1 | –
COc1ccc(CCNC(=O)c2c(Cl)ccc(Cl)c2OC)cc1OC | –
O=C1NC(=S)NC(=O)C1=Cc1cc(Br)c(Sc2ccc(Cl)cc2)o1 | –
COC(=O)C1CCCN1C(=O)COc1ccc(Br)cc1Cl (stereo not given) | –
COc1cc(/C=C2\C(=O)NN(c3ccccc3)C2=O)cc(Cl)c1OCc1ccc(C)cc1 | 39.4
CCOc1ccc2nc(N3C(=O)C(=O)C(C(=O)c4cc5ccccc5o4)C3c3cccc(Oc4ccccc4)c3)sc2c1 (stereo not given) | –
CN1C(=O)/C(=C/c2cc(Br)c(Sc3ccc(Cl)cc3)o2)C(=O)NC1=S | 48.1
N#CC(CC1=Nc2ccccc2C1=O)C(N)=NC1CCCCC1 (stereo not given) | 71
CCOC(=O)c1ccc(Nc2nc(C)cc(C)n2)cc1 | –
COCCCNC(=O)c1cc2c(=O)n3ccccc3nc2n(Cc2ccc(C)cc2)c1=N | –
S=c1[nH]nc(-c2ccccc2)n1-c1ccc(Cl)cc1 | –
O=C1C(=C/C=C/c2ccccc2Cl)C(=O)N(c2ccccc2)C(=S)N1c1ccccc1 | –
Cc1cccc(NC(=O)COc2ccc(Br)cc2C=C2C(=O)NC(=S)NC2=O)c1 | –
CCN(CC)CCN=C(N)C(C#N)CC1=Nc2ccccc2C1=O (stereo not given) | –
CCN(CC)S(=O)(=O)c1nnc(NC(=O)COc2ccccc2)s1 | –
CCCCCC1=NN2C(=N)/C(=C\c3ccc([N+](=O)[O-])o3)C(=O)N=C2S1 | 101
COc1cc(/C=C2/C(=O)NN(c3ccc(Br)cc3)C2=O)cc(Br)c1OC | –
CCc1ccc(N=C2NC(=O)/C(=C/c3cc(C)n(-c4ccncc4)c3C)S2)cc1 | –
O=C(N/N=C/c1cc([N+](=O)[O-])ccc1O)c1cnccn1 | –
O=C1Nc2ccc(Br)cc2/C1=C/c1cc(O)c(O)c(Br)c1 | 65.7
Cc1cc(/C=C2\C(=O)NC(=O)N(c3ccc(Cl)c(Cl)c3)C2=O)c(C)n1-c1cccnc1 | 39.7
Cc1ccc(NC(=O)Cc2noc3ccccc23)cc1 | –
SMILES | ROC1-CUL1 inh
CN1C(=O)C(=C/C=C/c2ccco2)C(=O)N(C)C1=S | 44.8
CCc1ccc(NC(=O)c2cc3ccccn3n2)cc1 | –
Cn1ccnc1CN1CCCC(CCc2cccc(F)c2)C1 (stereo not given) | –
COc1cc(C2c3c(ccc4ccccc34)OC(=N)C2C#N)cc(OC)c1OC (stereo not given) | –
CC(C)c1ccc(S(=O)(=O)N2CCN(C(=O)C3CC3)CC2)cc1 | –
CCOC(=O)c1ccc(NC(=O)CCCCCN2C(=O)/C(=C\c3ccc(Cl)cc3)SC2=S)cc1 | –
N#Cc1c(N)nc(SCC(=O)c2ccc(O)c(O)c2)c(C#N)c1-c1ccc(OCc2ccccc2)cc1 | –
CCc1csc(CNC(=O)c2ccc(N3CCCCO3)nc2)n1 | –
Clc1ssc(=Nc2ccccn2)c1Cl | –
Nc1c(C(=O)Nc2cccc(F)c2)sc2nc(-c3cccs3)ccc12 | –
CCCN(CCC)CCNC(=O)Cn1cc2c(n1)-c1c(oc(C(=O)N3CCCC3)c1C)CC2 | –
O=C(/C=C/c1ccco1)CCN1CCCCC1 | –
CCOc1ccccc1NC(=O)c1c(CC)noc1C | –
COC(=O)[C@H]1O[C@H](c2ccccc2)O[C@H]1c1ccccc1 | –
O=C(CCSc1nnc(-c2ccco2)o1)N1CCCC1 | –
CCCCCCCC1=NN2C(=N)/C(=C/c3ccccc3C)C(=O)N=C2S1 | –
O=C1Oc2ccccc2C(=O)C1C(c1ccc(F)cc1)C1C(=O)Oc2ccccc2C1=O (stereo not given) | –
CC(=O)Nc1sc2c(c1C(=O)c1ccccc1)CCCC2 | –
CCCC1=NN2C(=N)/C(=C/c3ccc(-c4cccc(C(=O)O)c4)o3)C(=O)N=C2S1 | –
Cc1ccccc1NC(=O)CN1C(=O)S/C(=C/c2ccccc2)C1=O | –
CN=C1CC=CC=C(C(=O)/C=C/c2ccc(C)cc2C)C1=O | 103.0
COc1cc(NC(C)=O)c(-c2c(NC(C)=O)cc(OC)c(OC)c2OC)c(OC)c1OC | –
CC(Oc1ccc(Br)cc1Br)C(=O)Nc1ccccc1O (stereo not given) | –
Cc1ccc(-n2c(SCC(N)=O)nnc2-c2ccc(Cl)cc2)cc1 | –
CCc1c(C)[nH]n(-c2nc3ccccc3s2)c1=O | –
